Screening results as filed in PubChem BioAssay.
Compounds with a hit are over-represented: about 2.2% of the library has one in this group of screens.
SUMO Mot1 rescue: blocks SUMOylation pathway, rescuing yeast Mot1-301 growth | S. cerevisiae Mot1-301 growth rescue, ATP luminescence, 38.5C; percent above DMSO median, 100 means doubled | growth rescue, % at 18.8 µM | 320,000 tested, 1% active;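 active = every valid replicate shows activation above 250% relative to neutral control wells; inactive = the rest, any valid replicate at or below 250%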;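 also: OY570 slx delta 5 strain wells were the positive control but not used for scaling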
HGIII-sPLA2 inh: Blocks human group III sPLA2 activity. QFRET BODIPY PC-A2 liposome hydrolysis, fluorescence. inhibition, % at 12.2 µM. Q9NZ20. 370,000 tested, 0.56% active;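 active = inhibition above mean plus 3 SD of compounds lying within the high and low control bounds, cut at about 19% in these data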;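 also: 0% = median of test compound wells and 100% = no enzyme DMSO wells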
Target sequence (Q9NZ20 whole entry, looked up): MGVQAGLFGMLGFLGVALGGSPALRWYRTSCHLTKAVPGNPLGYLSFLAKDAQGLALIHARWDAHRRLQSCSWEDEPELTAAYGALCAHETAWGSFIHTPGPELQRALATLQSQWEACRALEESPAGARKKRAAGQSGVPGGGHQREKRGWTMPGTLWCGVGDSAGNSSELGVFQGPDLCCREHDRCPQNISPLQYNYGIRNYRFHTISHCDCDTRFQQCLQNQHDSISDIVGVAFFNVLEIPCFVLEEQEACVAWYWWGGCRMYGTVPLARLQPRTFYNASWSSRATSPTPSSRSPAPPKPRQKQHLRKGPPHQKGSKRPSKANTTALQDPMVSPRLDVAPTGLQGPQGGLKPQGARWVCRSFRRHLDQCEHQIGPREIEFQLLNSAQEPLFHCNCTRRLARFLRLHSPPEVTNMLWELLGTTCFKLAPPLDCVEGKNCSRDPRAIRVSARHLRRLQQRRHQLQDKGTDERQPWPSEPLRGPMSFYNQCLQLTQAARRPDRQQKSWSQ
Efflux pump mplx: inhibitors of Candida antifungal efflux pumps expressed in yeast; S. cerevisiae Candida pump triplex, Nile Red efflux; inhibition, % at 10 µM; 330,000 tested, 0.44% active; AID 485275;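 active = plate passing quality check with inhibition over a set limit, or well fluorescence over plate mean plus 4 SD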;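 also: Nile Red retained in pooled yeast measured as flow cytometry median fluorescence; 0% = buffer negative control and 100% = Enniatin B positive control; higher means more Nile Red kept so more efflux inhibition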
SKN-1 inh: inhibitors of C. elegans SKN-1. C. elegans VP596 Pgst-4::GFP/RFP ratio, acrylamide-induced, 24 h. inhibition, % at 21.8 µM. 360,000 tested, 0.49% active. AID 624304;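 active = interference check ratio from 0.5 to 1.5 plus GFP to RFP signal ratio inhibition reaching or exceeding a fixed threshold, cut at about 30% in these data, passing the limit was not always enough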
* marks the source's active call; other numbers are inactive results; . = not tested or not shown.

SMILES	SUMO Mot1 rescue	HGIII-sPLA2 inh	Efflux pump mplx	SKN-1 inh
CCN1CCCC1CNCc1cccc(OC)c1OCc1ccc(F)cc1 (centres undefined)	-16	0	0	-4
COC(=O)NNC(=O)C12CC3CC(CC(C3)C1)C2	2	0	0	-2
CC(=O)NCCOc1cccc2ccccc12	8	3	0	0
O=c1[nH]c2cc(Br)cnc2nc1/C=C(\O)c1ccc(F)cc1	338*	-16	0	14
Cc1ccc(-n2c(C)nn(Cc3ccc([N+](=O)[O-])cc3)c2=O)cc1	.	-2	0	-7
CC(=O)c1cccc(NC(=O)CCCCCn2nnc3ccccc3c2=O)c1	6	13	0	4
CCCCN(C)CCNC(=O)CCNC(=O)Cn1ccc2ccccc2c1=O	-1	5	0	-19
COC(=O)c1ccc(=O)n(Cc2ccco2)c1	41	-3	0	38*
CSc1cc(-c2ccco2)oc1C(=O)c1ccco1	2	1	0	36*
CC(OC(=O)Cc1c(F)cccc1Cl)C(=O)NC1CCCCC1C (centres undefined)	12	2	0	-1
CCC(=O)NCCn1c(C)cc2ccccc21	7	.	0	39*
CC(=O)C1=C(C)OC(N)=C(C#N)C1c1ccco1 (centres undefined)	-9	0	0	37*
CC(=O)c1ccc(N2CCN(C(=O)c3ccc(S(=O)(=O)NCc4ccco4)cc3)CC2)cc1	-6	-7	0	23
O=S(=O)(NC1CC2CCC1C2)c1ccc(Br)s1 (centres undefined)	450*	-15	0	16
O=C1N=c2ccccc2=C1c1c(O)[nH]c2c(C(F)(F)F)cccc12	3	1	0	6
CCN1CCN(C(=O)C(C)Sc2nnc3nc(C)cc(C)n23)CC1 (centres undefined)	7	5	0	7
CSc1ccc(/C=N/N2CCN(Cc3ccc(Cl)cc3)CC2)cc1	17	6	0	55*
Nc1c(-c2ccccc2)nc2ncccn12	.	1	.	-11
O=C(CCCc1c[nH]c2ccccc12)Nc1ccc(S(=O)(=O)Nc2ncccn2)cc1	759*	-90	0	-2
COC(=O)c1ccc(CC2(C)C(=O)Nc3ccc(-c4cccc(C(F)(F)F)c4)cc32)o1 (centres undefined)	.	-8	.	39*
COCCCNC(=S)N1CCN(c2nc(-c3ccc(F)cc3)cs2)CC1	13	3	0	0
C=CCN(c1ccc(C(=O)NC(C)C)cc1)S(C)(=O)=O	.	3	0	47*
Cc1cc(C)c2nc(NNC(=O)c3ccc(S(=O)(=O)N4CC(C)CC(C)C4)cc3)sc2c1 (centres undefined)	9	41*	0	-2
Clc1cccc(-c2nc3ccc(Br)cn3c2Cc2ccsc2)c1	.	-5	.	36*
C=CCN1C(=O)c2ccc(C(=O)N3CCN(S(=O)(=O)c4cccc(F)c4)CC3)cc2C1=O	-5	13	0	-1
SMILES	SUMO Mot1 rescue	HGIII-sPLA2 inh	Efflux pump mplx	SKN-1 inh
COc1ccc(OC)c(C(=O)c2ccc(C(=O)c3cc(OC)ccc3OC)cc2)c1	2	-6	0	4
O=C(O)c1ccccc1-c1ccc(C=c2sc3nc4cc(Br)cnc4n3c2=O)o1	.	2	.	-8
CCN(CC)c1ccc(C(=S)N2CCN(c3ccccc3)CC2)cc1	-1	4	0	32*
CC(Sc1nnc(Cc2cccs2)n1C1CC1)C(=O)NC1CCS(=O)(=O)C1 (centres undefined)	.	6	.	-1
COc1ccc(CNC(=O)c2cccs2)cc1	334*	6	0	5
COC(=O)c1ccc(CSc2nc3ccccc3o2)cc1	1	4	0	40*
CCOC(=O)CN1CC23C=CC(O2)C(C(=O)Nc2cc(OC)ccc2OC)C3C1=O (centres undefined)	-10	0	0.9*	-2
Cc1cc2ccccc2n1CCNC(=O)c1ccc(S(=O)(=O)N2CCOCC2)cc1	-9	-18	0	47*
CSc1nc(-c2ccco2)nn1C(=O)c1ccc(C)cc1	-18	-5	0	36*
CCCCCCC(=O)N(O)C1CC(=O)N(c2ccc(F)cc2)C1=O (centres undefined)	194	-9	0	7
Cc1ccc2nc(NC(=O)c3ccco3)sc2c1	-12	-10	0	45*
CC(O)CC(C(=O)NNc1ccccc1)C(=O)NNc1ccccc1 (centres undefined)	606*	-2	0	11
CCOc1ccc2nc(N=NC3=C(O)CC(C)(C)CC3=O)sc2c1	-3	1	0	35*
[N-]=[N+]=CC(=O)C(O)(c1ccccc1)C(Cl)c1ccccc1 (centres undefined)	301*	-12	0	-10
CC(C)(C)c1ccc(C2=CSC3=NCCN23)cc1	3	3	0	48*
CCCOc1ccc(C(=O)NNC(=S)NC(=O)c2cccs2)cc1	-4	32*	0	-3
Cc1ccc(S(=O)(=O)Nc2cccc(C(=O)NCc3cccnc3)c2)cc1F	-4	7	0	15
CSc1cccc(CN2CCC(CO)(Cc3ccccc3)CC2)c1	459*	-6	0	8
COC(=O)Nc1ccc(Oc2ccccc2)cc1	278*	-1	1	-5
O=C(c1ccc(S(=O)(=O)NCc2ccco2)cc1)N1CCN(c2ccc(F)cc2)CC1	-9	3	0	33*
CCOC(=O)C1(C)/C(=N/Nc2ccc(Cl)cc2)C(=O)C(=O)N1c1ccccc1 (centres undefined)	229	-5	0	38*
COc1cc(/C=C2/SC(=S)N(Cc3ccccc3)C2=O)cc(Cl)c1O	1	-8	1	36*
CC(NCc1ccc(OCC(N)=O)cc1)C12CC3CC(CC(C3)C1)C2 (centres undefined)	-3	-3	0	12
CC(=O)c1cc(Cl)ccc1OC(=O)c1ccco1	6	-6	0	4
O=C(NNC(=O)c1cccc2ccccc12)c1ccc(Cl)cc1Cl	.	-18	.	4
CCOc1ccc(-c2nc(N)ncc2Oc2cccc(OC)c2)c(O)c1	.	-17	1	37*
CCOc1ccc(-c2nc(N)ncc2Oc2ccccc2Br)c(O)c1	69	-19	0	23
COc1cc(C(=O)NNC(=O)COc2cccc(F)c2)ccc1OCC(=O)N1CCOCC1	-3	10	0	-22
O=C(c1ccc2c(c1)OCO2)N1CCC2(CC1)Oc1ccc(Cl)cc1C(=O)C21CC(c2cccnc2)=NO1 (centres undefined)	-23	-11	0	-10
Cc1ccc(S(=O)(=O)NC(=O)C2(C)CCN2C(=O)C2(c3ccc(Cl)cc3)CCC2)nc1 (centres undefined)	.	4	.	-6
